PubChem BioAssay AID1578 (Sanford-Burnham Center for Chemical Genomics, 2009)
The campaign covered roughly 290,000 compounds. About 3,000 (1%) were called active. Rule as the data show it: active = inhibition mostly above about 36% (no sharp cut-off); inactive = mostly below about 34%. Many of the other results were omitted from the sample, so actives are more common in it than they were.

Assay: inhibition of NOD1-driven NF-kB reporter – cell-based, luminescence, uHTS, primary screen (AID 1578);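 also: HEK-293T reporter cells stimulated with the NOD1 agonist gamma-tri-DAP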
Conditions: NOD1-driven NF-kB luciferase reporter cells, at 4 µM, active compounds read high

| Structure (SMILES) | inhibition |
| --- | --- |
| O=c1[nH][nH]c(C(F)(F)F)c1C=NCc1cccc(Cl)c1 | -0.4% (inactive) |
| O=C(COC(=O)c1sc2cc(Cl)ccc2c1Cl)Nc1ncc(Cl)cc1Cl | -10.9% (inactive) |
| COc1nc(OC)nc(Oc2ccc(Cl)cc2[N+](=O)[O-])n1 | 0.6% (inactive) |
| Oc1[nH]c2ccccc2c1N=NC(=S)NCC1CCCO1 (stereo not drawn) | -1% (inactive) |
| Nc1cc(-c2ccccc2)nn1Cc1ccccc1 | -25.1% (inactive) |
| COc1ccc(CC(=O)Nc2ncc([N+](=O)[O-])s2)cc1OC | -65% (inactive) |
| COc1ccc(S(=O)(=O)C(C#N)c2nc3ccccc3nc2N2CCCC(C)C2)cc1 (stereo not drawn) | -10.7% (inactive) |
| O=C(N/C(=C/c1ccc(Br)cc1)C(=O)N1CCCC1=O)c1ccco1 | 63.5% (active) |
| O=C(/C=C/c1ccccc1)NCc1cccnc1 | -46% (inactive) |
| Cc1[nH][nH]c(=O)c1C(c1c(C)[nH][nH]c1=O)c1cn(Cc2cccc3ccccc23)c2ccccc12 | 10.6% (inactive) |
| FC(F)(F)c1cnc(Sc2nnc(-c3cccs3)n2CC2CCCO2)c(Cl)c1 (stereo not drawn) | -14.9% (inactive) |
| O=C(NNc1ccc(F)cc1F)C1CCC1 | -1.9% (inactive) |
| CC(=O)Nc1cccc(C(=O)/C=C/c2ccc(/C=C/C(=O)c3cccc(NC(C)=O)c3)cc2)c1 | 85.5% (active) |
| Cc1ccc(NC2CCCN(C(=O)c3cccc(-c4ncc[nH]4)c3)C2)cc1C (stereo not drawn) | -0.1% (inactive) |
| CC(NS(=O)(=O)c1ccc(Br)cc1)c1ccccc1 (stereo not drawn) | -16.8% (inactive) |
| Cc1ccc(C(=O)N2CCc3ccccc32)o1 | -15.8% (inactive) |
| COc1cc(C2NC(=O)NC(C)=C2C(C)=O)ccc1O (stereo not drawn) | 7.8% (inactive) |
| COc1cc(/C=C2/SC(=O)NC2=O)ccc1OCc1ccccc1 | -38.4% (inactive) |
| O=C1/C(=C/c2ccccc2[N+](=O)[O-])COc2ccccc21 | 47.1% (active) |
| Cc1ccc(S(=O)(=O)NC(=NC2CCCCC2)c2ccc(F)cc2)cc1 | -31.6% (inactive) |
| COC(=O)C1=C(CSc2nc3ccccc3s2)NC(=O)NC1c1ccc(F)cc1 (stereo not drawn) | -25.4% (inactive) |

| Structure (SMILES) | inhibition |
| --- | --- |
| C=CCN=C(NC#N)SCC(=O)NC(C)(C)C | 1.5% (inactive) |
| CC(C)(C)OC(=O)CN1c2cccc3cccc(c23)S1(=O)=O | -5.8% (inactive) |
| CC(=O)C(C)Sc1nnc(-c2ccccc2F)n1C1CC1 (stereo not drawn) | -26.2% (inactive) |
| O=C(CN1C(=O)c2ccccc2C1=O)Oc1ccc(Cl)cc1 | -14.3% (inactive) |
| Cc1[nH]n(-c2ccccc2)c(=S)c1C=NCCCN=Cc1c(C)[nH]n(-c2ccccc2)c1=S | 88.7% (active) |
| COc1cccc(OC)c1-c1nn(-c2ncc(C(F)(F)F)cc2Cl)c(=O)o1 | -7.3% (inactive) |
| Cc1cccc2c(=O)c(C(=O)NCCc3ccccc3)c[nH]c12 | -28.3% (inactive) |
| COc1ccc(-c2cnnc(N/N=C/c3ccc(O)cc3)n2)cc1 | -15.9% (inactive) |
| CC(=O)c1c(C)[nH]c(C(=O)Nc2ccc(C)c(S(=O)(=O)N(C)C)c2)c1C | -63.3% (inactive) |
| COC(=O)C(Cc1ccccc1)NC(=O)c1cccc(S(=O)(=O)N(C)C)c1 (stereo not drawn) | -41.3% (inactive) |
| Cc1nn(Cc2ccccc2)c(C)c1NC(=O)c1cc2nc(-c3ccco3)cc(C(F)(F)F)n2n1 | -2% (inactive) |
| O=C(N/N=C/c1ccc([N+](=O)[O-])cc1)c1cc2ccccc2o1 | 2.4% (inactive) |
| COc1cc(/C=N/NC(=O)CCOc2ccccc2C)cc(Br)c1O | -26.7% (inactive) |
| CCC(C)(C)NC(=O)C(c1ccc(OC)cc1)N(C(=O)CCC(=O)Nc1cc(C)on1)c1ccc(F)cc1 (stereo not drawn) | -11.7% (inactive) |
| COc1cc(/C=C/C(=O)c2ccc(Cl)s2)cc(OC)c1O | 76.4% (active) |
| COc1ccc(CN2CCNC(=O)C2CC(=O)NCCc2cnccn2)cc1C (stereo not drawn) | -22.4% (inactive) |
| CC(=O)N1[C@H](C)C=C[C@]1(Cc1ccccc1)C(=O)NCc1cc(F)cc(C(F)(F)F)c1 | 5.4% (inactive) |
| O=C(CCl)N(c1ccccc1)C1CCS(=O)(=O)C1 (stereo not drawn) | 93.2% (active) |
| Cc1ccc(CN2CCNC(=O)C2CC(=O)NCCCn2cccn2)o1 (stereo not drawn) | -26.6% (inactive) |
| COc1ccc(Nc2nc(C)nc3c2nnn3Cc2ccccc2)cc1OC | 0% (inactive) |
| Oc1ccc(Br)cc1-c1cc(-c2ccccc2)n[nH]1 | -13.2% (inactive) |

| Structure (SMILES) | inhibition |
| --- | --- |
| CCOC(=O)C1CCN(Cc2cc(C(C)(C)C)c(O)c(C(C)(C)C)c2)CC1 | 43.8% (active) |
| COc1ccc2c(C)cc(SCC(=O)Nc3cc(C(N)=O)cc(C(N)=O)c3)nc2c1 | -7% (inactive) |
| O=C1/C(=C\c2ccccc2)CCc2c1[nH]c1ccccc21 | -31.1% (inactive) |
| O=[N+]([O-])c1cccc(-c2nnc(C34CC5CC(CC(C5)C3)C4)o2)c1 | 3.3% (inactive) |
| CCOc1ccc(C(C)NC(=S)NCc2ccc(F)cc2)cc1 (stereo not drawn) | 8.6% (inactive) |
| COc1ccc(C(=O)Nc2nnc(Cc3ccccc3)s2)c(OC)c1 | -43.9% (inactive) |
| Cc1ccc(CC2S/C(=N/c3ccccn3)NC2=O)cc1 (stereo not drawn) | 17% (inactive) |
| O=C(c1cnsn1)N1CCC(CO)(Cc2ccc(Cl)cc2)CC1 | -10.4% (inactive) |
| C/C(=N\O)c1ncc(C(F)(F)F)cc1Cl | -23.5% (inactive) |
| CCCn1c(SCC(=O)c2ccc3c(c2)OCCO3)nc2c1c(=O)n(C)c(=O)n2C | -19.8% (inactive) |
| Cc1ccc(-c2nnn(CC(=O)N(CCN3CCOCC3)C(C(=O)NC(C)(C)C)c3ccc(C)o3)n2)cc1 (stereo not drawn) | -14.8% (inactive) |
| CC(=C/c1ccc(C(C)C)cc1)/C=N/NC(=O)CSc1ccccn1 | -42.7% (inactive) |
| CCOC(=O)c1ccc(-n2c(C)ccc2C)cc1 | -10.6% (inactive) |
| COc1ccc(N=Nc2ccc(O)c3ncccc23)cc1 | 108% (active) |
| Cc1ccc(S(=O)(=O)N(C)C)cc1NC(=O)C1CCCC1 | 18.4% (inactive) |
| O=C(CCl)N1c2ccccc2CCc2ccccc21 | 94.7% (active) |
| COc1ccc(/C(C)=N/NC(=O)c2ccc(NS(=O)(=O)c3cccs3)cc2)cc1 | -9.8% (inactive) |
| Cc1cccc(C(=O)N=c2sccn2C)c1[N+](=O)[O-] | -69.7% (inactive) |
| C/C(=N\NC(=O)c1ccccn1)C12CC3CC(CC(C3)C1)C2 | -2.5% (inactive) |
| C=CCOc1ccc(Br)cc1/C=C1/SC(=Nc2ccc(C(=O)O)cc2)NC1=O | 40.4% (active) |
| CCOc1ccc2c(c1)OC(c1ccccc1)(C(F)(F)F)NC2=O (stereo not drawn) | -42.1% (inactive) |
